Screening data (PubChem BioAssay)
BAZ2B block: qHTS Assay for Inhibitors of BAZ2B; AlphaScreen BAZ2B-H3K14Ac peptide displacement; Potency, µM (highest dose often 114 µM), inactives show top-dose activity change, negative = inhibition, usual class: inhibitors; hit rate 4.4% among 360,000; further: on the % scale 0 is the no-effect control and ±100 the full control effect; nearly all actives have a fitted effect of over 60% in size
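Compounds, titrated to a top concentration of 110 uM, were incubated 30 min at room temperature with preformed BAZ2B/acetyl-K14 H3 peptide complex (50 nM each). Proximity signal was measured by AlphaScreen after 20 min with beads.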
HP1b chromo inh: HTS for Inhibitors of HP1-beta Chromodomain Interactions with Methylated Histone Tails; Chromobox protein homolog 1 (Homo sapiens), P83916; AlphaScreen HP1-beta / biotin-H3K9me3 peptide binding; Potency, µM (top dose mostly 114 µM), without a hit: top-dose activity change, negative = inhibition, hits mostly inhibitors; hit rate 0.56% among 390,000; AID 540317, 2011; further: nearly all actives have a fitted effect of over 70% in size
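HP1-beta protein (50 nM final) preincubated 30 min at room temperature with biotinylated H3(1-18)K9me3 peptide (50 nM) in PBS pH 7.4, 0.01% Tween-20, then compound added for 30 min. AlphaScreen streptavidin donor/nickel chelate acceptor beads (10 ug/mL final), 30 min dark, luminescence read.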
L3MBTL1 block: qHTS Assay for the Inhibitors of L3MBTL1; Lethal(3)malignant brain tumor-like protein 1 (Homo sapiens), Q9Y468; AlphaScreen L3MBTL1–H3K9me1 peptide binding; AID 485360, 2010; hit rate 0.66% among 230,000; Potency, µM (titrated, usually from 57.1 µM), for the others: top-dose activity, negative = inhibition, actives largely listed as inhibitors; further: on the % scale 0 is the no-effect control and ±100 the full control effect; nearly all actives have a fitted effect of over 60% in size
Target sequence (Q9Y468 whole entry, looked up): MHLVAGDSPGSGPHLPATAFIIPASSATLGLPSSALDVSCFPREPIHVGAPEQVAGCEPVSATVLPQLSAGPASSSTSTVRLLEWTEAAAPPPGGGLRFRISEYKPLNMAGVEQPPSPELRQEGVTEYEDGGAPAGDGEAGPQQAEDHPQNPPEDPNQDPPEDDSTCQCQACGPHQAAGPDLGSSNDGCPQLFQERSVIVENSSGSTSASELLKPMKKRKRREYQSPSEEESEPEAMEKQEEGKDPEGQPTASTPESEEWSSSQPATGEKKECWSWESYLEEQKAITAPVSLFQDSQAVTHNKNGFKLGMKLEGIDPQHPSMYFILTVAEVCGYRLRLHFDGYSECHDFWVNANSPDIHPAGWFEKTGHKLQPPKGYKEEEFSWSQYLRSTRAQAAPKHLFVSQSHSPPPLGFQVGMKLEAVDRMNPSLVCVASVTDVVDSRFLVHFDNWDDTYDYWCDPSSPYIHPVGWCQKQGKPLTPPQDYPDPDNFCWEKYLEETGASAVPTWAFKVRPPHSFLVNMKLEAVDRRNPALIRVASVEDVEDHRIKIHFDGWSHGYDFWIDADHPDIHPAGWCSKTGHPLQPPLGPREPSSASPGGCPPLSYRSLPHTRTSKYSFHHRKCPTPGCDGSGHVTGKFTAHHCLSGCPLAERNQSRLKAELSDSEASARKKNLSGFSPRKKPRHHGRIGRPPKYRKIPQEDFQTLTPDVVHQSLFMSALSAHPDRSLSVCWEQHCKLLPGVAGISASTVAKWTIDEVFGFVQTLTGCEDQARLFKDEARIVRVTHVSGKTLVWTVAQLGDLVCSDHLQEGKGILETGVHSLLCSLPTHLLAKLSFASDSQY
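L3MBTL1 50 nM + b-AHA-H3(1-15)K9me1 75 nM, 30 min RT; compound added, 30 min RT; streptavidin donor/Ni-chelate acceptor beads 10 ug/mL each final, 30 min RT dark; AlphaScreen read.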
JMJD2A Tudor: qHTS Assay for Inhibitors of JMJD2A-Tudor Domain. Lysine-specific demethylase 4A (Homo sapiens), O75164. AlphaScreen JMJD2A-Tudor / H3K4me3 peptide binding. Potency, µM (series often up to 114 µM), for inactives: at the top dose activity change, negative = inhibition, most hits filed as inhibitors. hit rate 4.4% among 390,000. AID 504339, 2011; further: on the % scale 0 is the no-effect control and ±100 the full control effect; nearly all actives have a fitted effect of over 50% in size
Sfp inh: qHTS Assay for Inhibitors of Bacillus subtilis Sfp phosphopantetheinyl transferase (PPTase). 4'-phosphopantetheinyl transferase ffp (Bacillus subtilis), Q9F4F7. Biochemical Sfp PPTase activity, qHTS. Potency, µM, for inactives: largest response in the series, negative = inhibition, hits mostly inhibitors. hit rate 3.5% among 310,000. AID 1490, 2009;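 further: the enzyme is Sfp with the accession as filed and its product quenches rhodamine fluorescence; 0% = enzyme reaction without inhibitor and -100% = no enzyme wells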
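Fluorescence-quenching assay: 15 nM Sfp-PPTase preincubated 15 min at room temperature with compound, then 5 uM rhodamine-CoA and 12.5 uM BHQ-2-labelled YbbR peptide added. Fluorescence (ex 525/em 598 nm) read at start and after 30 min; difference gives rate.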
G9a block: qHTS Assay for Inhibitors of Histone Lysine Methyltransferase G9a. Potency, µM (top dose mostly 102 µM), for inactives: top-dose activity, negative = inhibition, most hits filed as inhibitors. G9a H3K9 monomethylation, AlphaScreen, 2 h. hit rate 8.8% among 350,000. Histone-lysine N-methyltransferase EHMT2 (Homo sapiens), Q96KQ7; further: on the % scale 0 is the no-effect control and ±100 the full control effect; nearly all actives have a fitted effect of over 75% in size
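Chemiluminescent proximity detection of H3K9 monomethylation, read after 10 min bead incubation in the dark. Reaction: 20 nM G9a, 500 nM biotin-H3K9 peptide, 20 uM SAM cofactor, 2 h, room temperature, following 15 min enzyme-compound preincubation.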
* hit, by the source's call; u = inconclusive; x = not tested or not shown; [ ] = another dose, or the depositor's remark. Compounds with a hit are over-represented: about 12% of the library has one in this group of screens. The call rests on the fitted dose curve; in most records, active means well fitted curve in the direction sought with a large enough effect; inconclusive means small, poorly fitted or top-dose-only effect, or another doubt; inactive means no such curve, though single readings can be large; an effect the other way counts as inactive or inconclusive. Potency means the concentration at half of the fitted maximal effect.

SMILES | BAZ2B block | HP1b chromo inh | L3MBTL1 block | JMJD2A Tudor | Sfp inh | G9a block
CN1CCCCC1Cn1cc(C(=O)c2cc([N+](=O)[O-])ccc2I)c2ccccc21 (centres undefined) | x | x | x | x | -21.2% | x
O=C(O)c1cccc2c1NC(C(=O)O)C1CC(Sc3ccccc3[N+](=O)[O-])C(Cl)C21 (centres undefined) | 6.31µM* | -93.5% | 2.24µM* | 14.1µM* | 25.1µM* | 10µM*
Cc1cccc(N2C(=O)NC(=O)/C(=C\c3ccc(N4CCOCC4)cc3)C2=O)c1 | -13.0% | u | -6.5% | -4.9% | 25.1µM* | u
O=C1NC(=O)C(=Cc2ccc3ccccc3c2)C(=O)N1 | -1.9% | 37.1% | -2.6% | -19.0% | 39.8µM* | -40.1%[12.7 µM]
O=c1[nH]c(O)c(C=Nc2ccccc2Sc2ccccc2)c(=O)[nH]1 | -10.1% | 54.9% | x | -10.0% | 15.7% | u
O=S(=O)(O)c1cc(O)ccc1O | 3.0% | u | 14.7% | 79.4µM* | -3.3% | 10µM*
Cc1cccc(OCCn2c(=O)oc3ccc(C)cc32)c1 | 14.5% | 171.6% | 20.5% | 130.3% | -17.9% | 194.9%
Cc1ccc(-n2c(O)c(/C=N/N3CCOCC3)c(=O)[nH]c2=S)cc1 | u | 20.6% | -18.7% | u | u | u
Cc1ccc(N/N=C/C=C/c2ccco2)cc1 | x | u | x | 50.1µM* | x | x
COc1ccccc1OC(C)C(=O)N1CCC(Cc2ccccc2)CC1 (centres undefined) | -26.3% | -17.8% | x | -16.2% | 5.4% | 50.1µM*
COc1ccc(C=C2C(=O)NC(=S)NC2=O)cc1OC | x | u | x | 22.4µM* | x | x
CCCCC12CN3CC(C)(CN(C1)C3c1ccccn1)C2=O (centres undefined) | 8.91µM* | 10.7% | x | 25.1µM* | x | 0.631µM*
C=Cn1ccnc1P(=S)(c1ccc(N(C)C)cc1)c1nccn1C=C | u | 10.7% | -0.7% | u | -3.7% | -30.3%[59 µM]
CC1CCC2(CC1)NC(=O)N(NC(=O)CCl)C2=O (centres undefined) | -1.2% | 53.3% | 15.8% | 2.4% | 18.3% | -29.2%
C[C@@]12CC(c3ccoc3)OC(=O)C1CC[C@@]1(C)C2C2C=C[C@@]1(O)C(=O)O2 (some centres undefined) | x | x | x | x | 15.0% | x
O=C(NCc1ccccc1)c1cccc(Nc2nc3ccccc3n3nnnc23)c1 | -15.5% | u | x | -27.4% | x | 4.6%[59 µM]
Cc1ccc(NC(=O)c2cc(-c3ccccc3)n(CCCN3CCOCC3)c2C)cc1 | u | u | -26.4% | -32.9% | -6.8% | u
O=C1NC(=S)N(c2ccc(Br)cc2)C(=O)/C1=C/N1CCN(C(=O)c2ccco2)CC1 | -33.1% | 4.1% | -1.3% | -29.0% | -3.8% | 44.7µM*
C=CC[C@]1(O)CCC2C3CCC4=CCCCC4C3CCC21C (some centres undefined) | x | x | x | x | -9.3% | 36.4%[59 µM]
CCOc1ccc2nc(N=Nc3c(O)[nH]c(=O)[nH]c3=O)sc2c1 | 44.7µM* | -6.4% | -13.1% | -11.0%[11.4 µM] | 9.6% | x
CCOc1cc(C=C2C(=O)NC(=S)NC2=O)ccc1O | x | u | x | 31.6µM* | x | x
S=c1[nH]c2ccccc2[nH]1 | -11.7% | -5.3% | -3.4% | u | -1.7% | 12.6µM*
CC(C)c1c(CN(C)[C@@H](C)Cc2ccccc2)n(C)n(-c2ccccc2)c1=O | x | x | x | x | -4.3% | 4.2%[5.15 µM]
CCN1/C(=C\C=C\C2=[N+](CC)c3ccccc3C2(C)C)C(C)(C)c2ccccc21 | 11.2µM* | u | x | u | u | u
C/C(=N\NC(=S)Nc1ccccc1)c1c(O)n(C)c(=O)n(C)c1=O | -3.8% | -8.1% | -1.0% | 17.8µM* | 28.2µM* | 1.26µM*
SMILES | BAZ2B block | HP1b chromo inh | L3MBTL1 block | JMJD2A Tudor | Sfp inh | G9a block
CN1C(=O)N(C)C(=O)C2(Cc3cc(NC(=O)c4ccc(F)cc4)ccc3N3CCCC32)C1=O (centres undefined) | 16.7% | -18.4%[57 µM] | x | u | -15.2% | x
c1cc[n+]2c(c1)-c1cccc[n+]1CC2 | x | x | x | x | 20.6% | x
CC(C)CC1C(C#N)=C(N)Oc2c1c(=O)oc1ccccc21 (centres undefined) | -0.7% | 2.8% | x | 44.7µM* | 15.3% | -70.1%
Cc1c(C(=O)c2ccc3ccccc3c2)c2cccc3c2n1[C@H](CN1CCOCC1)CO3 | x | x | x | x | -3.3% | x
CCN1CC2(OC(=O)c3ccccc3NC(C)=O)CCC(OC)[C@]34C1[C@H](CC23)[C@@]1(O)C[C@H](OC)[C@H]2CC4C1(O)[C@H]2OC (some centres undefined) | x | x | x | x | -5.9% | x
COCCCOc1ccnc(CS(=O)c2nc3ccccc3[nH]2)c1C (centres undefined) | u | 22.4µM* | x | 35.5µM* | 50.1µM* | 12.6µM*
CC1CC(Cl)CCC1C(=O)OC(C)(C)C (centres undefined) | x | x | x | x | 11.3% | x
CCN(CC)Cc1c[nH]c2ccccc12 | u | 1.0% | -1.1% | -29.6% | -9.5% | u
CCN1CCN(C(=O)Cc2ccccc2OC)CC1 | -24.9% | 33.6% | -17.4% | -7.7% | 16.0% | -3.8%
O=c1[nH]c(=O)n(CCC2=CCCCC2)c(O)c1C=NCc1cccnc1 | -0.7% | 25.5% | 5.4% | -4.5% | -2.2% | 50.1µM*
NC(Cc1nc2ccccc2[nH]1)c1ccc(Cl)cc1 (centres undefined) | -24.9% | 10.9% | -8.1% | -24.6% | 19.2% | 39.8µM*
CCCC12CN3CC(C)(CN(C1)C3c1c(C)[nH]c(=O)[nH]c1=O)C2=O (centres undefined) | -13.2% | 16.3% | x | -19.2% | x | u
CN1CC[C@@]2(CCCN(C(=O)Oc3ccccc3)C2)C1 | x | x | x | x | 10.5% | -3.3%[12.7 µM]
COc1ccc(/C=C/C=C2C(=O)NC(=S)NC2=O)cc1 | x | -26.4% | x | -30.6% | x | x
NCCc1c[nH]c2ccc(OCc3ccccc3)cc12 | u | 1.4% | -0.9% | -29.5% | 2.3% | 50.1µM*
O=C(O)Cc1cccnc1C(=O)O | x | x | x | x | 15.8µM* | u
